Hits are enriched below; roughly 3.3% of the tested compounds scored in any of these assays.
AmpC inh no detg = blocks E. coli AmpC beta-lactamase in detergent-free assay; Potency, µM (titrated, usually from 57.1 µM), inactives show at the top dose activity change, negative = inhibition, actives largely listed as inhibitors; 330,000 tested, 0.52% active; AmpC nitrocefin hydrolysis, absorbance 480 nm, 0.0001% Triton;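 also: plate controls were no compound for no effect and no enzyme for full effect; nearly all actives have a fitted effect of over 20% in size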
Target sequence (P00811 whole entry, looked up): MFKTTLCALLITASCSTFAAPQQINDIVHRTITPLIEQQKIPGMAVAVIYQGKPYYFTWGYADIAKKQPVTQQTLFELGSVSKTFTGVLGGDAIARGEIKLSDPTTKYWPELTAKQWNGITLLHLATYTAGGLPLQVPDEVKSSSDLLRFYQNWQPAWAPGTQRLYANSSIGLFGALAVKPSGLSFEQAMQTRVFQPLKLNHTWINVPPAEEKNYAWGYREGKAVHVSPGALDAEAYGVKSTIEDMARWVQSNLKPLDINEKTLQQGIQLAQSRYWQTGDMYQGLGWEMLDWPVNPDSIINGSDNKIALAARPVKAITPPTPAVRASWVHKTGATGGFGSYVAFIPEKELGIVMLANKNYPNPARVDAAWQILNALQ
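20 mM phosphate pH 7.0 + 0.01% (detergent screen) or 0.0001% Triton X-100; 5.3 nM AmpC reagent; cpd preinc 15 min RT; nitrocefin (800 uM stock) to start; A480 q20 s × 4 min; Activity was normalised to no-enzyme and no-compound control wells.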
AmpC inh detg = AmpC beta-lactamase inhibition with detergent present | P00811 | 370,000 tested, 0.041% active | AmpC hydrolysis of nitrocefin, absorbance 480 nm, 0.01% Triton | Potency, µM (doses to about 114 µM), for the others: top-dose activity change, negative = inhibition, most hits filed as inhibitors;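 also: 0% = no-compound wells and -100% = no-enzyme wells; nearly all actives have a fitted effect of over 25% in size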
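AmpC (5.3 nM in the dispensed reagent) in 20 mM phosphate pH 7.0 with 0.01% (detergent screen) or 0.0001% Triton X-100 was preincubated with compounds for 15 min at room temperature. Nitrocefin was then added from an 800 uM solution, and hydrolysis was followed at 480 nm.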
Sm TGR block = S. mansoni TGR enzyme inhibition; 360,000 tested, 3% active; purified TGR, DTNB reduction, TNB absorbance 405 nm; Potency, µM (highest dose often 114 µM), without a hit: at the top dose activity change, negative = inhibition, hits mostly inhibitors; also: nearly all actives have a fitted effect of over 60% in size
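First, TGR (20 nM dispensed) and NADPH were mixed with compound. Second, a 15 min room-temperature incubation followed. Third, further NADPH and then DTNB were added to start the reaction. Finally, TNB absorbance was monitored kinetically.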
Starred values were filed as active, the others as inactive; u = inconclusive; x = no result shown. Calls follow the shape of the dose curve; as a rule, active = well fitted curve in the direction sought with a large enough effect; inconclusive = small, poorly fitted or top-dose-only effect, or another doubt; inactive = no such curve, though single readings can be large; an effect the other way counts as inactive or inconclusive. Unless noted, % is scaled to controls: 0 for no effect and ±100 for the full control effect; potency is read from the fitted curve at half-maximal effect.

SMILES	AmpC inh no detg	AmpC inh detg	Sm TGR block
COC/C=C/C1=CC2=CC(=O)C(C)(OC(=O)c3cnc4ccccc4n3)C(=O)C2=CN1CCCOC(C)C (configuration not stated)	164.2%	1.2%	u
COc1ccc(/C=C/C(=O)NCCCc2ccccc2)cc1OC	-3.5%	-11.4%	-20.4%
O=c1[nH]c2cc3c(cc2cc1CN(CCc1ccccc1)Cc1nnnn1C1CCCC1)OCCO3	-25.8%	-17.5%	44.7µM*
COc1cc(C(=O)NCC(c2ccco2)S(=O)(=O)c2ccccc2)cc(OC)c1OC (configuration not stated)	x	0.7%	-12.5%
Cc1nc(N)c(C#N)c(-c2ccccc2)c1C	-22.8%	u	-22.7%
COc1ccc(-c2nc(SC)n(C)c(=O)c2C#N)cc1OC	-17.6%	-3.5%	6.8%
CCC(=O)N1CCc2cc(Br)cc(S(=O)(=O)NCCc3ccccc3Cl)c21	x	4.2%	13.5%
COc1cccc(-c2nnc(SCC(=O)Nc3ccc4c(c3)OCCO4)n2Cc2ccco2)c1	-1.7%	-4.6%	-24.8%
COc1ccc(C(=O)NNC(=O)CSc2nc3c([nH]2)c(=O)n(C)c(=O)n3C)cc1	-23.8%	-0.7%	0.8%
CCCCCn1c(=O)c(C(=O)Nc2ccccc2C)c(O)c2ccccc21	-21.1%	-4.7%	4.5%
Cc1cccc(N2CCN(C(=O)CN3CCSc4ccccc43)CC2C)c1 (configuration not stated)	x	-3.1%	-6.4%
Cc1ccc(/C=N\NC(=O)Cc2cccn2C)o1	-9.5%	8.2%	u
CCc1ccc(CNC(=O)C2Cc3cc(S(=O)(=O)N4CCCCCC4)ccc3N2C(C)=O)cc1 (configuration not stated)	x	12.2%	12.4%
CCN(CC)c1ccc(C(=O)NCc2ccc3c(c2)CCN3C(=O)c2ccc(F)cc2)cc1	x	12.4%	2.8%
COc1ccc(N2C(=O)CC(Nc3cccc([N+](=O)[O-])c3)C2=O)cc1 (configuration not stated)	-24.6%	1.5%	u
COc1cccc(C(C2C(=O)CC(C)(C)CC2=O)C2C(=O)CC(C)(C)CC2=O)c1	26.5%	-2.6%	u
CC(=O)c1ccc(NC(=O)CSc2nc(-c3cccc(F)c3)nc3c2c(=O)n(C)c(=O)n3C)cc1	x	-4.9%	0.4%
CCOC(=O)N1CCN(C(=O)CS(=O)Cc2nc(-c3cccc(C)c3)oc2C)CC1 (configuration not stated)	49.6%	u	u
Oc1c(Cl)cc(Cl)c2cccnc12	-33.5%	-1.4%	15.8µM*
Cc1ccc(Cn2ccn(CC(=O)Nc3ccccc3C(F)(F)F)c(=O)c2=O)cc1	x	16.9%	12.8%
CCn1c(=O)c2c(nc3n2CCN3c2ccc(OC)cc2)n(C)c1=O	x	8.1%	6.7%
COc1ccc(OC)c(CCNC(=O)Cn2sc3nc(C)cc(C)c3c2=O)c1	u	50.1µM*	u
O=C(Nc1ccccc1Cl)c1ccc(F)c(S(=O)(=O)NCc2ccc(Cl)c(Cl)c2)c1	x	8.0%	15.0%
COc1ccc(-c2c(C)nn3c(-c4ccccc4)cc(-c4ccccc4)nc23)cc1	x	14.1%	-3.7%
CCOC(=O)c1ccc(CNCc2ccccc2)cc1	-15.1%	-6.8%	-5.8%
SMILES	AmpC inh no detg	AmpC inh detg	Sm TGR block
CCN1CCN(C(c2ccc(OC)cc2)c2c(O)cc(C)n(CCOC)c2=O)CC1 (configuration not stated)	x	2.1%	10µM*
O=C(CCl)Nc1nc(-c2ccco2)c(-c2ccco2)s1	-25.4%	-11.2%	0.398µM*
COCc1ccc(-c2ccc3c(c2)c(C#Cc2ccsc2)c(-c2cc(OC)cc(OC)c2)n3C)cc1	-16.9%	5.5%	-2.3%
COc1ccc(N2C(=O)CC(Sc3nc(C)c4c(n3)CCCC4)C2=O)cc1 (configuration not stated)	5.7%	-15.5%	0.0%
CC1=C(C(=O)Nc2ccccc2Cl)C(c2cccc(O)c2)n2ncnc2N1 (configuration not stated)	x	18.4%	-2.3%
Cc1cc(-c2ccccc2)nc2cc(C(=O)NCc3ccco3)nn12	-8.4%	0.8%	31.6µM*
CCOc1cc(C(=O)OCc2cc(=O)n3c(C)csc3n2)cc(OCC)c1OCC	x	-2.9%	3.6%
O=C(CC1Sc2ccccc2NC1=O)Nc1cccc(C(F)(F)F)c1 (configuration not stated)	x	-4.9%	13.8%
C=C(C)c1cccc(C(C)(C)NC(=O)N2CCN(CC(N)=O)CC2)c1	22.1%	3.1%	44.7µM*
Cc1ccc(CN(CC2CCCO2)C(=O)CN2C(=O)C(C(C)C)Oc3ccccc32)o1 (configuration not stated)	98.1%	-5.6%	35.5µM*
COc1ccc2c(c1)SCCC2=O	-10.9%	-3.0%	-3.2%
COc1ccc(C2CC(=O)N3CN(C4CCCCC4)CSC3=C2C#N)c(OC)c1 (configuration not stated)	x	-2.4%	3.16µM*
O=C(O)c1ccc(N2C(=O)CC(N3CCC(c4nc5ccccc5[nH]4)CC3)C2=O)cc1 (configuration not stated)	-15.7%	-1.2%	22.4µM*
CCc1ccccc1NC(=O)CN(C)Cc1c(O)ccc2ccccc12	-27.5%	-13.9%	0.708µM*
COc1cc(NC(=S)NCCCN2CCOCC2)c(OC)cc1NC(=O)c1ccco1	-5.8%	-13.6%	u

Source: PubChem BioAssay (National Center for Advancing Translational Sciences (NCATS))
